According to PubChem BioAssay (NCI):
This is part of a sample that, as a whole, favours compounds with a hit. Of some 83,000 tested, about 20% had one in any assay.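 For each line, cells grew in 96-well plates with the test compound present at a single concentration for 48 hours.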 Activity calls are given as the source filed them. How the source made its calls: active means growth percent below 10; inactive means the rest.

Experiments:
Assay in all cases: NCI-60 one-dose screen, 48 h (100 = growth as untreated, 0 = no growth, -100 = all killed)
Conditions in all cases: 10 µM unless noted
[1] = tested on: T-47D breast
[2] = tested on: BT-549 breast
[3] = tested on: MDA-MB-435 melanoma
[4] = tested on: SW-620 colon
[5] = tested on: MCF7 breast
[6] = tested on: HCT-116 colon
[7] = tested on: HCC-2998 colon
[8] = tested on: KM12 colon

Measured: growth

COc1cccc2c1n([O-])c1cccc(OC)c1[n+]2=O
active: [7] -4.2%
inactive: [1] 50.2% | [2] 71.5% | [3] 91.5% | [4] 68% | [5] 36.9% | [6] 48.5% | [8] 73.3%

Cc1nnc(-c2cc3c(ccc4ccccc43)oc2=O)c2cn(-c3ccc(Cl)cc3)nc12
inactive: [1] 76.2% | [2] 105% | [3] 107% | [4] 99.3% | [5] 80.1% | [6] 85.6% | [7] 97.3% | [8] 94.4%

N=C(N)c1ccc(-c2ccc(-c3cc(Cl)cc(Cl)c3)s2)cc1
active: [1] -54% | [2] -45.7% | [3] -90.2% | [4] -70.9% | [5] -72.5% | [6] -78.7% | [7] -65.2% | [8] -77.4%

O=C1/C(=C/c2ccc(Cl)cc2)CCC/C1=C\c1ccc(Cl)cc1
active: [6] -42.6%
inactive: [1] 79.6% | [2] 97% | [3] 15.9% | [4] 30.6% | [5] 17.3% | [7] 28.6% | [8] 18.7%

CSC1=Nc2c(c(C)c(-c3ccccc3)n2CCCCl)C2=NC(=O)CN12
inactive: [1] 72.4% | [2] 61.2% | [4] 44.4% | [5] 36.3% | [6] 26.7% | [7] 72.3% | [8] 26.1%
active: [3] -31.4%

CC(=O)c1cc(Nc2cc(C)nc(N)n2)cc(C(C)=O)c1
inactive: [1] 85.9% | [2] 98.7% | [3] 117% | [4] 92.2% | [5] 110% | [6] 97% | [7] 51.9% | [8] 97.3%

CCOc1ccc(N(C)c2ccc(/C=C/C3=[N+](C)c4ccccc4C3(C)C)cc2)cc1
inactive: [1] 23.2% | [5] 10.1% | [7] 11.4%
active: [2] 3.12% | [3] -51% | [4] -40.4% | [6] -45.6% | [8] -93%

Cc1cc2c(-c3nc4ccccc4[nH]3)c(O)c(O)cc2c(O)c1-c1c(C)cc2c(-c3nc4ccccc4[nH]3)c(O)c(O)cc2c1O
inactive: [3] 23.3% | [4] 23.4% | [7] 19.5%
active: [1] -16.7% | [2] -6.04% | [5] 5.3% | [6] 7.37% | [8] -38.6%

COc1ccc(/C=C(/C(=O)N2CCCCC2)c2cc(OC)c(OC)c(OC)c2)cc1
active: [3] -51.3%
inactive: [1] 45.8% | [2] 53.6% | [4] 23.2% | [5] 18.2% | [6] 17.6% | [7] 46.8% | [8] 16%

N=C(N)N=Nc1ccc(NN=C(N)N)cc1
inactive: [1] 97.3% | [2] 88.9% | [3] 109% | [4] 38.3% | [5] 90.9% | [6] 85.9% | [7] 86.6% | [8] 43.8%

OCCN1CCCN(CCCN2c3ccccc3Sc3ccc(C(F)(F)F)cc32)CC1
active: [3] -29.2% | [7] -42.4%
inactive: [1] 60.7% | [2] 72.3% | [4] 67.7% | [5] 39.2% | [6] 29.2% | [8] 54.7%

CC[C@@H](C)/C=C(C)/C=C/C(=O)c1c(O)c(-c2ccc(OC(=O)[C@@]34CC[C@@](C)(C(=O)O3)C4(C)C)cc2)cn(O)c1=O
inactive: [1] 34.7% | [3] 22.2% | [4] 37.3% | [5] 15.6% | [6] 17.1% | [8] 18.4%
active: [2] -0.686% | [7] -10.3%

CC(O)c1cc[cH-]c1.[Fe+2].c1cc[cH-]c1 (stereo unspecified)
inactive: [1] 101% | [2] 95.5% | [3] 104% | [4] 103% | [5] 103% | [6] 94.1% | [7] 109% | [8] 103%

O=C(Nc1ccccc1)Nc1ccc(Nc2ncnc3sc4c(c23)CCCC4)cc1
inactive: [1] 101% | [2] 109% | [3] 112% | [4] 106% | [5] 96.2% | [6] 115% | [7] 95.4% | [8] 102%

BrCCCOc1ccc(Oc2ccc(OCCCBr)cc2)cc1
inactive: [1] 113% | [2] 91% | [3] 107% | [4] 108% | [5] 97.9% | [6] 102% | [7] 119% | [8] 113%

CC(=O)Nc1ccc(CC#N)cc1Br
inactive: [1] 94.4% | [2] 109% | [3] 104% | [4] 99.3% | [5] 96.7% | [6] 96.8% | [7] 96.7% | [8] 107%

COCn1c(C(=O)OC)cc2oc(/C=C3/SC(=S)N(N)C3=O)cc21
inactive: [1] 94.4% | [2] 80.8% | [3] 94.9% | [4] 97.6% | [5] 97% | [6] 93.8% | [7] 102% | [8] 92.3%
